The results in this text go back to PubChem BioAssay (NCI).

Experiment [1] in a line: NCI Yeast Anticancer Drug Screen. Data for the rad50 strain (AID 155).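 Note: 0% = growth of vehicle-only cultures of the same strain.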 The conditions noted are these: S. cerevisiae rad50 strain growth inhibition, hits give high values. The essentials:
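Relative growth inhibition (compound vs vehicle) was measured in yeast with a defined repair-gene alteration.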

Experiment [2] can be described thus: NCI Yeast Anticancer Drug Screen. Data for the mec2-1 strain (AID 157). The conditions noted are these: S. cerevisiae mec2-1 strain, hits give high values. The essentials:
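Strain: mec2-1 (DNA repair/cell cycle alteration). Compound exposure, then growth measured; inhibition expressed relative to vehicle.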

Experiment [3] is described as follows: NCI Yeast Anticancer Drug Screen. Data for the sgs1 mgt1 strain (AID 161).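 Note: 0% = growth of cultures given vehicle only.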 The conditions noted are these: S. cerevisiae sgs1 mgt1 strain, hits give high values. The essentials: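 Test agents were incubated with a DNA-repair-mutant yeast strain. Growth was then read and compared against vehicle-treated controls.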
Experiment [4] can be described thus: NCI Yeast Anticancer Drug Screen. Data for the cln2 rad14 strain (AID 165).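 Note: 0% = growth equal to vehicle treated cultures.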 The conditions noted are these: S. cerevisiae cln2 rad14 strain, hits give high values. The essentials: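 Compounds are applied to the cln2 rad14 yeast strain, and growth is then compared with that of vehicle-treated cultures to give inhibition.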
Experiment [5] in a line: NCI Yeast Anticancer Drug Screen. Data for the bub3 strain (AID 167). The conditions noted are these: S. cerevisiae bub3 mutant strain, hits give high values. The essentials:
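Screening used yeast with an engineered genetic alteration affecting cell cycle control. Compound-exposed cultures were compared with vehicle cultures, and reduced growth was taken as inhibition.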

Experiment [6] in a line: NCI Yeast Anticancer Drug Screen. Data for the mlh1 rad18 strain (AID 175). The conditions noted are these: S. cerevisiae mlh1 rad18 strain growth inhibition, hits give high values. The essentials:
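Read-out is yeast growth inhibition, calculated against vehicle-only controls. The compound was applied to a strain engineered with DNA damage repair alterations.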

Where [7] appears, read: at 5.0 µM (retest, dose inferred, filed as 0.5).
Setting [8] is: at 50.0 µM (retest, dose inferred, filed as 5.0).

The structures appear in SMILES notation. Compounds without any hit were thinned out: in the full panel of roughly 79,000, 15% have a hit. Unmarked numbers belong to inactive results. Activity calls are given as the source filed them. Cut-off read from the data, not from the text of the source: active = growth inhibition above about 70%; inactive = the rest.

On to `NC(=S)N/N=C1\NC(=O)/C(=C/c2ccc3c(c2)OCO3)S1`, for which the growth inhibition in experiment [1] (setting [7]) is 16%; in experiment [1] (setting [8]), 12%; in experiment [1] (at 50.0 µM), -45.6%; in experiment [2] (setting [7]), 15%; in experiment [2] (setting [8]), 20%; in experiment [2] (at 50.0 µM) it was -40.6%. Further, the growth inhibition in experiment [3] (setting [7]) was 13%; in experiment [3] (setting [8]) it was 13%; in experiment [3] (at 50.0 µM) it was -13.3%; in experiment [4] (setting [7]), 16%; in experiment [4] (setting [8]), 11%; in experiment [4] (at 50.0 µM) it was -13.9%. The growth inhibition in experiment [5] (setting [7]) was 9%; in experiment [5] (setting [8]), 31%; in experiment [5] (at 50.0 µM) it was 0.7%; in experiment [6] (setting [7]) it was 14%; in experiment [6] (setting [8]) it was 18%; in experiment [6] (at 50.0 µM), -14%.
`Cc1ccc(S(=O)(=O)N2CCN(C)CC2)cc1`: the growth inhibition is -1% in experiment [1] (setting [7]); 12% in experiment [1] (setting [8]); 19.4% in experiment [1] (at 50.0 µM); -5% in experiment [2] (setting [7]); 26% in experiment [2] (setting [8]); 4.45% in experiment [2] (at 50.0 µM). Moreover, the growth inhibition in experiment [3] (setting [7]) is 4%; in experiment [3] (setting [8]), 31%; in experiment [3] (at 50.0 µM) it was 5.5%; in experiment [4] (setting [7]), 1%; in experiment [4] (setting [8]), 16%; in experiment [4] (at 50.0 µM) it was -0.55%. Further, the growth inhibition in experiment [5] (setting [7]) was 1%; in experiment [5] (setting [8]), 39%; in experiment [5] (at 50.0 µM), 40.5%; in experiment [6] (setting [7]) it was 13%; in experiment [6] (setting [8]) it was 49%; in experiment [6] (at 50.0 µM), 11.6%.
`COC1/C=C\OC2(C)Oc3c(C)c(O)c4c(c3C2=O)C(=O)C=C(NC(=O)C(C)=C/C=C\C(C)C(O)C(C)C2OC(C)(C)OC(C1C)C2C)C4=O` (configuration not stated): the growth inhibition in experiment [1] (setting [7]) is -4%; in experiment [1] (setting [8]), 93% (active); in experiment [1] (at 50.0 µM) it was 28.9%; in experiment [2] (setting [7]) it was 24%; in experiment [2] (setting [8]), 37%; in experiment [2] (at 50.0 µM) it was 33.5%. Further, the growth inhibition in experiment [3] (setting [7]) was 1%; in experiment [3] (setting [8]), 52%; in experiment [3] (at 50.0 µM), 41.8%; in experiment [4] (setting [7]) it was 19%; in experiment [4] (setting [8]) it was 74% (active); in experiment [4] (at 50.0 µM), 31.9%. In addition, the growth inhibition was -3% in experiment [5] (setting [7]); 93% (active) in experiment [5] (setting [8]); 14.9% in experiment [5] (at 50.0 µM); 1% in experiment [6] (setting [7]); 77% (active) in experiment [6] (setting [8]); 38.5% in experiment [6] (at 50.0 µM).
`O=C(NN=C1CCCCC1)c1ccc([N+](=O)[O-])cc1`: the growth inhibition in experiment [1] (setting [7]) was -1%; in experiment [1] (setting [8]) it was -7%; in experiment [1] (at 50.0 µM) it was -0.5%; in experiment [2] (setting [7]), -17%; in experiment [2] (setting [8]) it was -11%; in experiment [2] (at 50.0 µM), 0.2%. Moreover, the growth inhibition in experiment [3] (setting [7]) was 13%; in experiment [3] (setting [8]), 9%; in experiment [3] (at 50.0 µM), 10.6%; in experiment [4] (setting [7]), -1%; in experiment [4] (setting [8]), 10%; in experiment [4] (at 50.0 µM), 37.5%. Moreover, the growth inhibition in experiment [5] (setting [7]) is 19%; in experiment [5] (setting [8]), 24%; in experiment [5] (at 50.0 µM), -2.95%; in experiment [6] (setting [7]) it was 4%; in experiment [6] (setting [8]) it was 7%; in experiment [6] (at 50.0 µM), 20.2%.
Consider `Cc1nc(Nc2ccccc2)sc1C(=O)NNc1ccc([N+](=O)[O-])cc1[N+](=O)[O-]`, for which the growth inhibition in experiment [1] (setting [7]) is 19%; in experiment [1] (setting [8]), 19%; in experiment [1] (at 50.0 µM), 12.6%; in experiment [2] (setting [7]), 7%; in experiment [2] (setting [8]), 7%; in experiment [2] (at 50.0 µM) it was 40.2%. Further, the growth inhibition is -6% in experiment [3] (setting [7]); -6% in experiment [3] (setting [8]); 60.8% in experiment [3] (at 50.0 µM); 14% in experiment [4] (setting [7]); 14% in experiment [4] (setting [8]); 28.4% in experiment [4] (at 50.0 µM). Moreover, the growth inhibition in experiment [5] (setting [7]) was 15%; in experiment [5] (setting [8]), 15%; in experiment [5] (at 50.0 µM) it was 43%; in experiment [6] (setting [7]), 20%; in experiment [6] (setting [8]) it was 20%; in experiment [6] (at 50.0 µM), 66.2%.
Take `COC(=O)/C(=C\c1cn(C(C)=O)c2ccccc12)P(=O)(OC)OC`: the growth inhibition was 9% in experiment [1] (setting [7]); 21% in experiment [1] (setting [8]); 41.8% in experiment [1] (at 50.0 µM); 5% in experiment [2] (setting [7]); 70% (active) in experiment [2] (setting [8]); 62.6% in experiment [2] (at 50.0 µM). In addition, the growth inhibition in experiment [3] (setting [7]) is 2%; in experiment [3] (setting [8]), 51%; in experiment [3] (at 50.0 µM) it was 70.8% (active); in experiment [4] (setting [7]) it was 31%; in experiment [4] (setting [8]), 38%; in experiment [4] (at 50.0 µM), 63.9%. Further, the growth inhibition in experiment [5] (setting [7]) is -24%; in experiment [5] (setting [8]) it was 73% (active); in experiment [5] (at 50.0 µM), 78.5% (active); in experiment [6] (setting [7]), 16%; in experiment [6] (setting [8]), 69%; in experiment [6] (at 50.0 µM) it was 75.8% (active).
For `Nc1ccc(SC23CC4CC(CC(C4)C2)C3)cc1`, the growth inhibition in experiment [1] (setting [7]) is 1%; in experiment [1] (setting [8]) it was 74% (active); in experiment [1] (at 50.0 µM) it was 94.1% (active); in experiment [2] (setting [7]), 0%; in experiment [2] (setting [8]), 42%; in experiment [2] (at 50.0 µM), 94.4% (active). The growth inhibition in experiment [3] (setting [7]) is 9%; in experiment [3] (setting [8]), 78% (active); in experiment [3] (at 50.0 µM), 96% (active); in experiment [4] (setting [7]), -69%; in experiment [4] (setting [8]) it was 61%; in experiment [4] (at 50.0 µM), 95.1% (active). For the same molecule, the growth inhibition in experiment [5] (setting [7]) is 40%; in experiment [5] (setting [8]), 33%; in experiment [5] (at 50.0 µM) it was 95.7% (active); in experiment [6] (setting [7]), 10%; in experiment [6] (setting [8]), 91% (active); in experiment [6] (at 50.0 µM), 89.2% (active).
Take `Nc1ccc(S(=O)(=O)N2CCCc3ccccc32)cc1`: the growth inhibition is 5% in experiment [1] (setting [7]); 20% in experiment [1] (setting [8]); 83.7% (active) in experiment [1] (at 50.0 µM); 7% in experiment [2] (setting [7]); 21% in experiment [2] (setting [8]); 56.9% in experiment [2] (at 50.0 µM). For the same molecule, the growth inhibition in experiment [3] (setting [7]) is 4%; in experiment [3] (setting [8]), 34%; in experiment [3] (at 50.0 µM), 84% (active); in experiment [4] (setting [7]) it was 2%; in experiment [4] (setting [8]), 23%; in experiment [4] (at 50.0 µM), 74.2% (active). Moreover, the growth inhibition is 3% in experiment [5] (setting [7]); 28% in experiment [5] (setting [8]); 82% (active) in experiment [5] (at 50.0 µM); 7% in experiment [6] (setting [7]); 40% in experiment [6] (setting [8]); 74.4% (active) in experiment [6] (at 50.0 µM).
In the case of `Cc1cc(CN(Cc2ccccc2)Cc2nc3ccccc3[nH]2)c(O)c(CN(Cc2nc3ccccc3[nH]2)Cc2nc3ccccc3[nH]2)c1`, the growth inhibition is 7% in experiment [1] (setting [7]); 44% in experiment [1] (setting [8]); 73% (active) in experiment [1] (at 50.0 µM); -3% in experiment [2] (setting [7]); 24% in experiment [2] (setting [8]); 72.5% (active) in experiment [2] (at 50.0 µM). Further, the growth inhibition in experiment [3] (setting [7]) is 1%; in experiment [3] (setting [8]), 70% (active); in experiment [3] (at 50.0 µM) it was 94.3% (active); in experiment [4] (setting [7]) it was -5%; in experiment [4] (setting [8]), 59%; in experiment [4] (at 50.0 µM), 67.3%. The growth inhibition in experiment [5] (setting [7]) was 3%; in experiment [5] (setting [8]), 66%; in experiment [5] (at 50.0 µM), 27.9%; in experiment [6] (setting [7]) it was 2%; in experiment [6] (setting [8]), 79% (active); in experiment [6] (at 50.0 µM), 93.3% (active).
